Reference: the supplement of paper PMC4380459

Each compound was assayed on tubulin (bovine brain) (assay: tubulin polymerization end-point dOD, fold change relative to DMSO vehicle; higher = more polymerization (stabilization)). Details: 50 µM; 60 min; 37 °C.
Method: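 In-vitro tubulin polymerization assay (Cytoskeleton HTS kit) with 4 mg/ml bovine brain tubulin in G-PEM buffer and compound at 50 uM (0.5% DMSO). Turbidity was read at 340 nm every minute for 1 h at 37 C. The end-point change in OD (dOD) was converted to % fold change relative to the DMSO vehicle (0%), and runs were scaled using DMSO and Taxol controls. The paper calls >20% an effect, 20-40% weak and >40% strong; positive values mean stabilization, negative values destabilization. Scale: negative = destabilization.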

SMILES | tubulin polymerization end-point dOD [%]
COc1ccc(OC)c(NC(=O)CSc2nc3cc4c(cc3cc2C)CCC4)c1 | 20.5
O=C(Nc1ccc2c(c1)OCCO2)C(=O)Nc1ccccc1Cl | 13.5
O=C1NC(c2c(-c3ccccc3)[nH]c3ccccc23)Nc2ccccc21 (stereo not given) | -92.1
Cc1ccc2cc(C)c3nn(CCNC(=O)c4cccnc4)c(=O)n3c2c1 | -40.4
Cc1ccc(C)c(NC(=O)CSc2nc3cc4c(cc3cc2C#N)OCO4)c1 | 52.6
Cc1cccc(Cc2cnc(NC(=O)c3sc4ccccc4c3Cl)s2)c1 | 81.7
CCc1ccccc1NC(=O)CSc1nc2cc3c(cc2cc1C#N)OCCO3 | -23.9
O=C(Nc1ncc(Cc2ccccc2Br)s1)c1cccnc1 | -64.1
CCOC(=O)c1[nH]c(C)c(C(=O)c2cc(F)ccc2F)c1C | 5.16
Cc1ccc2nc(NC(=O)c3cc(Br)c[nH]3)sc2c1 | -51.9
Cc1ccc(C(=O)CSc2nc3c(C)cccc3cc2C#N)cc1 | -15.2
COc1ccc(Br)cc1-c1nc(CN2C(=O)NC(C)(c3ccccc3)C2=O)cs1 (stereo not given) | 88.8
COc1ccc2cc(CN(Cc3cccs3)C(=O)Nc3ccccc3Cl)c(=O)[nH]c2c1 | -57.2
COc1ccc(-n2nnnc2SCc2cc3c(cc2Br)OCO3)cc1 | -14.8
COc1ccc2cc(CN(CC3CCCO3)C(=O)Nc3ccc(Cl)cc3)c(=O)[nH]c2c1 (stereo not given) | -0.367
N#Cc1ccc(N2CC[NH+](Cc3ccc(-c4ccccc4Cl)s3)CC2)nc1 | -56.2
CCCn1c(NC(=O)C2CC(=O)N(c3ccc4c(c3)OCCO4)C2)nc2ccccc21 (stereo not given) | -4.32
O=C1CCCN1c1ccc(S(=O)(=O)Oc2ccc(Cl)cc2)cc1 | -18.4
COc1ccccc1-n1c(SCC(=O)Nc2nc(C)cs2)nnc1-c1cccnc1 | -51
COc1ccc2nc(SCC(=O)Nc3ccccc3Br)c(C#N)cc2c1 | 14.8

SMILES | tubulin polymerization end-point dOD [%]
CN(C)c1ccc(/C=N/NC(=O)c2cccc(F)c2)cc1 | 27.6
CCc1cc2cc(OC)ccc2nc1SCC(=O)Nc1ccccc1Cl | -96.6
CSc1ncc(C(=O)Nc2ccc(Oc3ccc4c(c3)OCO4)cc2)cn1 | -8.44
Cc1cc2nc(/C=C/c3cccnc3)sc2cc1C | -34.3
Cc1cc2cc(CN(CC3CCCO3)C(=S)Nc3ccccc3)c(=O)[nH]c2cc1C (stereo not given) | -20.3
COc1cc(OC)cc(C(=O)N(Cc2ccccc2OC)Cc2cc3c(C)ccc(C)c3[nH]c2=O)c1 | 12.8
COc1ccc2nc(/C=C/c3cccnc3)sc2c1 | -29.9
COc1ccc(/C=N/NC(=O)c2cccc(F)c2)cc1Br | -16.1
Cc1cccc2cc3c(N)c(C(=O)N4CCCc5ccccc54)sc3nc12 | -46.4
Cc1ccc2cc(C)c3nn(CCNC(=O)c4ccncc4)c(=O)n3c2c1 | -34.2
COc1ccc(/C(C)=N/Nc2cc[nH+]c3cc(Cl)ccc23)cc1OC | 3.81
CCc1ccc2nc(SCC(=O)Nc3ccccc3N3CCOCC3)c(C#N)cc2c1 | -7.7
Cc1ccc(C(=O)Nc2ncc(Cc3ccccc3Br)s2)cn1 | -35.9
O=C(Nc1ncc(Cc2ccc(F)cc2)s1)c1ccc2c(c1)OCO2 | 20.1
CCc1cc2cc3c(cc2nc1SCC(=O)NCCc1ccccc1)OCO3 | 387
COc1cccc(N2CCN(C(=O)c3cn(-c4ccccc4)nc3-c3cccnc3)CC2)c1 | -111
Cc1cc2c(cc(C(=O)OCC(=O)NCc3ccco3)n2C)s1 | 39.4
O=C(Nc1ccc(CNc2ncnc3cc(Cl)ccc23)cc1)C1CC1 | 8.64
N#Cc1cc2cc3c(cc2nc1SCC(=O)Nc1ccccc1Cl)OCCO3 | 17.2
CCOc1ccc(C(=O)N(Cc2cccs2)Cc2cc3cc(C)ccc3[nH]c2=O)cc1 | 27.2
